# Results filed as inconclusive are left out. A call without a number means that no potency is given here. Activity calls are given as the source filed them. The call rests on the fitted dose curve; in most records, active means well fitted curve in the direction sought with a large enough effect; inconclusive means small, poorly fitted or top-dose-only effect, or another doubt; inactive means no such curve, though single readings can be large or run the other way.
# Biological target: Holo-[acyl-carrier-protein] synthase (Bacillus subtilis (strain 168)) (UniProt P96618)
# Assay: qHTS Assay for Inhibitors of Bacillus subtilis AcpS phosphopantetheinyl transferase (PPTase): SAR
# Conditions: purified B. subtilis AcpS enzyme; Potency: PPTase activity; series mostly up to 57.1 µM
# From the text: The covalent attachment of a phosphopantetheinyl (4'-PP) arm to a variety of synthases and other proteins is a key posttranslational protein modification. The 4'-PP is installed on the proteins post-translationally from coenzyme A (CoA) on a conserved serine residue by action of phosphopantetheinyl transferase (PPTase) enzymes. Phosphopantetheinylation is essential for synthase activity, and removal of the PPTase gene precludes natural product synthesis in microorganisms, or in the case of fatty acid biosynthesis, renders the organism unviable. PPTase enzymes belong to a distinct structural superfamily. Within bacteria, these enzymes are grouped into two classes based upon primary structure, the AcpS-Type and Sfp-Type PPTases.
# Sfp-type PPTases, corresponding to an activator of surfactin production in Bacillus subtilis, are responsible for modifying type I polyketide and nonribosomal peptide synthases of prokaryotes. Sfp-type PPTases are responsible for the activation of a variety of pathogen-associated virulence factors. Among these compounds are toxins such as mycolactone from Mycobacterium ulcerans, siderophores such as vibriobactin from Vibrio cholerae or mycobactin from Mycobacterium tuberculosis, as well as the mycolic acids which form the waxy cell wall of Mycobacteria. The biosyntheses of these natural products are considered attractive targets for drug design.
# In search of small molecule Sfp-PPTase inhibitors, a fluorescence quenching assay was developed for detection of Bacillus subtilis Sfp-PPTase enzymatic activity in a miniaturized high-throughput format. The consensus ybbr acceptor peptide […] was N-terminally labeled with Black Hole Quencher-2 (BHQ-2) and used in combination with rhodamine-labeled coenzyme A as a co-substrate.
# This project seeks to identify Sfp-PPTase inhibitors. This assay sought to determine the activity of these compounds with holo-acyl carrier protein synthase (AcpS) from E. coli, the canonical representative of the AcpS-PPTase subgrouping (vide supra). The evaluation utilized the qHTS assay format, with the only change being direct substitution of the enzyme.
# NIH Chemical Genomics Center [NCGC]
# NIH Molecular Libraries Probe Centers Network [MLPCN]
# Assay Submitter (PI): Michale Burkart, University of California, San Diego
# The assay was performed in a buffer consisting of 50mM HEPES-Na pH 7.6, 10mM MgCl2, 0.01% Nonidet P-40, and 0.01% BSA. Reagents (3 uL) were dispensed into a 1536-well black solid bottom plate (100 nM AcpS PPTase incolumns 1, 2, 5 through 48; buffer sans enzyme in columns 3 &4). DMSO solution of test articles (23 nL) were transferred via Kalypsys pintool equipped with 1,536-pin array. Following a room temperature incubation (15 min), enzyme reactions were initiated by the addition of substrate (1 uL , final concentration in the plte for rhodamine-CoA and BHQ-2-YbbR 5 uM and 12.5 uM, respectively). The plate was then centrifuged (15 s, 1000 rpm), and the fluorescence intensity recorded on a ViewLux High-throughput CCD imager (Perkin-Elmer, 525 nm excitation and 598 nm emission). The plate was then incubated at room temperature (30 min), after which a second read on the ViewLux was recorded. The fluorescence intensity difference over the 30-minute period was used to calculate the respective reaction rate for each well.
row,SMILES,Potency
1,Cc1ccnc(N=C(N)N2CCN(c3cccc(C(F)(F)F)c3)CC2)c1,inactive
2,Cc1cc(C)nc(NC(=S)N2CCN(c3ccc([N+](=O)[O-])cc3Cl)CC2)c1,6.46 µM (active)
3,Cc1ccnc(NC(=S)N2CCCc3ccc(C(F)(F)F)cc32)c1,inactive
4,Cc1nc(CN(C)c2ncnc3ccc(-c4ccc5[nH]ncc5c4)cc23)cs1,inactive
5,Cc1ccnc(NC(=S)Nc2cccc(C(F)(F)F)c2)c1,inactive
6,Cc1cc(C)nc(NC(=S)N2CCN(c3ncccc3C#N)CC2)c1,inactive
7,COc1cccc(NC(=S)N2CCN(c3cc(Cl)cc(Cl)c3)CC2)n1,inactive
8,CSC(Cc1ccc(Cl)cc1)C(=O)Nc1ccc(Cl)cc1C(=O)O (configuration not stated),inactive
9,Cc1ccnc(NC(=S)N[C@@H]2CCN(c3cccc(C(F)(F)F)c3)C2)c1,inactive
10,CC(Cc1ccccc1)C(=O)Nc1ccc(Cl)cc1C(=O)O (configuration not stated),inactive
11,FC(F)(F)c1cc(N2CCN(C(=S)Nc3cc(Cl)ccn3)CC2)cc(C(F)(F)F)c1,inactive
12,Cc1ccnc(NC(=S)N2CCN(c3cc(C(F)(F)F)cc(C(F)(F)F)c3)CC2)c1,4.57 µM (active)

# Reference: PubChem BioAssay AID602360 (National Center for Advancing Translational Sciences (NCATS), 2012)
